{
  "source": "PubChem BioAssay AID1745850",
  "about": "(National Center for Advancing Translational Sciences (NCATS), 2022)",
  "note": "In all, about 2,100 compounds went through this assay and about 260 (12%) were called active. About 58% were inconclusive and are not listed. The call rests on the fitted dose curve; in most records, active means well fitted cell-killing curve with a large enough effect; inconclusive means small, poorly fitted or top-dose-only effect, or effect the other way; inactive means flat fitted curve, though single readings scatter. This is one part of the list. Where a call stands in place of a potency, no number is given. Potency means the concentration at half of the fitted maximal effect.",
  "data": [
    {"experiment": "Viability Counterscreen for Confirmatory qHTS for Inhibitors of ATXN expression; further: nearly all actives have a fitted effect of over 50% in size", "conditions": "HEK-293 ATXN2-luc cells viability, CellTiter-Fluor, 24 h", "outline": "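Cells with an ATXN2-luciferase reporter were dosed in a dilution series for 24 h at 37 degrees C. Viability was read first with Gly-Phe-AFC at 25 uM final (fluorescence, ex 405/em 540), then SteadyGlo luminescence. Medium-only wells defined 100% inhibition.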", "values": [
      {"smiles": "CN1CCC2(CC1)N=C(c1ccc(F)cc1)C(=S)N2C(=O)c1ccc(C(C)(C)C)cc1", "Potency": "inactive"},
      {"smiles": "CC1(C)Cc2c(sc(NC(=O)c3ccc(C(=O)c4ccccc4)cc3)c2C(N)=O)C(C)(C)N1", "Potency": "28.2 µM (active)"},
      {"smiles": "COc1ccccc1-c1cc2nc(-c3ccccc3)cc(N3CCN(C(=O)c4ccoc4)CC3)n2n1", "Potency": "15.8 µM (active)"},
      {"smiles": "CN(CC(=O)Nc1ccc(Cl)c(C(F)(F)F)c1)C(=O)c1cccnc1Sc1ccccc1", "Potency": "inactive"},
      {"smiles": "CCCNC(=O)c1ccc2c(=O)c(O)c(-c3cccc(Br)c3)[nH]c2c1", "Potency": "inactive"},
      {"smiles": "Cn1c(CO)c(-c2ccccc2)c2cc([N+](=O)[O-])ccc21", "Potency": "inactive"},
      {"smiles": "O=C1C=C(NCCc2cc(Br)c(O)c(Br)c2)C(=O)c2ncccc21", "Potency": "10 µM (active)"},
      {"smiles": "O=S(=O)([N-]c1nc2ccccc2nc1-[n+]1ccc(Cc2ccccc2)cc1)c1ccc(Br)s1", "Potency": "7.94 µM (active)"},
      {"smiles": "O=C(CSc1nnc(-c2ccc(Br)cc2)o1)Nc1cccc(C(=O)O)c1", "Potency": "inactive"},
      {"smiles": "O=C(NNC1=Nc2ccccc2SC1)c1ccc(Cl)cc1", "Potency": "inactive"},
      {"smiles": "Cc1cccn2c(=O)c3cc(C(=O)NCCN4CCOCC4)c(=N)n(Cc4ccc(F)cc4)c3nc12", "Potency": "inactive"},
      {"smiles": "O=C(Cc1coc2cc3c(cc12)CCC3)OCC(=O)N1CCCC1=O", "Potency": "inactive"},
      {"smiles": "O=S(=O)(c1ccc2nc(COc3ccc(Cl)cc3Cl)[nH]c2c1)N1CCOCC1", "Potency": "inactive"},
      {"smiles": "COc1cccc(/C=N/n2c(N)c(S(=O)(=O)c3cccs3)c3nc4ccccc4nc32)c1OC", "Potency": "22.4 µM (active)"},
      {"smiles": "Cc1ccc(Nc2c(-c3ccccn3)nc3cc(C)ccn23)cc1", "Potency": "10 µM (active)"},
      {"smiles": "CC(C)(C)c1ccc(NC(=O)N2CCCN(c3c(Cl)cncc3Cl)CC2)cc1", "Potency": "inactive"},
      {"smiles": "CCCCN1C(=O)/C(=C2/Sc3ccccc3N2C)S/C1=N\\c1ncn[nH]1", "Potency": "inactive"},
      {"smiles": "CCCCn1c(SCC(=O)Nc2cc(NC(=O)c3ccco3)ccc2C)nc2ccccc2c1=O", "Potency": "inactive"},
      {"smiles": "CCCC(=O)Nc1ccc2nc(SCC(=O)N3CCCC3)sc2c1", "Potency": "inactive"},
      {"smiles": "O=C(CNc1cccc(C(F)(F)F)c1)Nc1cccc(S(=O)(=O)N2CCCC2)c1", "Potency": "inactive"},
      {"smiles": "CCCCCc1ccc(OCCC[n+]2ccccc2)c(CCCCC)c1", "Potency": "20 µM (active)"},
      {"smiles": "N#C/C(=N\\Nc1cccc([N+](=O)[O-])c1)C(=O)c1ccc(Br)cc1", "Potency": "2.51 µM (active)"},
      {"smiles": "CCN1CCN(C(=S)c2ccc(-c3ccccc3)cc2)CC1", "Potency": "inactive"},
      {"smiles": "CC(NC(=O)Nc1cccc([N+](=O)[O-])c1)(C(F)(F)F)C(F)(F)F", "Potency": "inactive"},
      {"smiles": "CCOC(=O)c1ccc2ncc(C(=O)OCC)c(Nc3ccc(N4CCOCC4)cc3)c2c1", "Potency": "3.16 µM (active)"},
      {"smiles": "OCC1(CCOc2ccccc2)CCN(CC2=Cc3cc(Cl)ccc3OC2)CC1", "Potency": "inactive"},
      {"smiles": "COc1ccc(C2CC(c3cccc(Cl)c3)=NN2c2ccc(S(N)(=O)=O)cc2)cc1", "note": "(stereo not drawn)", "Potency": "inactive"},
      {"smiles": "CN(C)C(=O)c1cccc(-c2cnc3c(NC=O)cc(-c4ccc(F)cc4)cn23)c1", "Potency": "inactive"},
      {"smiles": "O=C(CSc1nnc(-c2ccccc2)o1)Nc1ccccc1F", "Potency": "inactive"},
      {"smiles": "O=C(NNc1ccnc2cc(Cl)ccc12)C1CCCCC1", "Potency": "inactive"},
      {"smiles": "O=C(NCCc1csc(-c2cccnc2)n1)c1cccc(Cl)c1", "Potency": "inactive"},
      {"smiles": "CC(O)(c1ccccc1)c1nc(-c2ccncc2)cs1", "note": "(stereo not drawn)", "Potency": "inactive"},
      {"smiles": "Cc1ccsc1/C=C/C1=Cc2c(sc(NC(=O)CSc3n[nH]c(N)n3)c2C#N)C(C)(C)C1", "Potency": "inactive"}
    ]}
  ]
}
